Screening results: PubChem BioAssay, several laboratories
PHOSPHO1 inh – PHOSPHO1 (human) inhibition; Q8TCT1; recombinant PHOSPHO1, absorbance phosphatase assay; inhibition, % at 13.3 µM; 290,000 compounds, 1.1% hits; AID 1565; in the data active = inhibition above about 60%
Target sequence (Q8TCT1 whole entry, looked up): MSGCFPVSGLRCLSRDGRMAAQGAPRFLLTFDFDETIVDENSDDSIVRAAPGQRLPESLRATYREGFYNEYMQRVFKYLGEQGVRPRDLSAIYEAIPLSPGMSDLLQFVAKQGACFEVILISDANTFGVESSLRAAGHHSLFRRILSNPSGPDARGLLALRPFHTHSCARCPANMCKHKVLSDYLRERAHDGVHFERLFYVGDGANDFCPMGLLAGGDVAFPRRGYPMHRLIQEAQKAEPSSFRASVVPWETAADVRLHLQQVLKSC
PfGluPho inh – PfG6PD (Plasmodium falciparum) enzyme inhibition; AID 504690; inhibition, % at 20 µM; PfGluPho enzyme, NADPH resazurin-diaphorase fluorescence; 350,000 compounds, 0.78% hits;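 active = inhibition reaching at least a set limit at 20 µM in the primary screen, cut at about 59% in these data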;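 note: 0% = DMSO wells with substrate and 100% = DMSO wells lacking glucose-6-phosphate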
ALR H2O2 inh – human ALR oxidase inhibition via reduced H2O2 | purified ALR, DTT oxidation, H2O2 HRP-luminol luminescence | 290,000 compounds, 3.8% hits | P55789 | inhibition, % (no concentration beside the values);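 active = mean replicate inhibition above about 79%, with every replicate also reaching it, limit read from the data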
Target sequence (P55789 whole entry, looked up): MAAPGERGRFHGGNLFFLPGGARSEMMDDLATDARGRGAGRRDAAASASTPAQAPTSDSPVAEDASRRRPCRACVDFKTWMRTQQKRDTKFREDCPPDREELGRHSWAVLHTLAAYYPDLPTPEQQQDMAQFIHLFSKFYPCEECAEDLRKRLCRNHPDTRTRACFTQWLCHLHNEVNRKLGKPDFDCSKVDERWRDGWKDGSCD
Cardio protect – myocardial damage modulation in H9c2 cells. H9c2 cardiomyocytes, H2O2 injury protection, ATPLite, 2 h. protection from H2O2 cell death, % at 20 µM. 360,000 compounds, 0.63% hits. AID 588492;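 active = compounds giving at least 50% protection of heart cells from peroxide-induced death in the single-dose screen, raw or plate-pattern-corrected value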;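 note: 0% = DMSO wells with peroxide and 100% = DMSO wells without peroxide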
PfM18AAP inh – blocks P. falciparum M18 aspartyl aminopeptidase | inhibition, % at 7.35 µM | 290,000 compounds, 1.2% hits | recombinant PfM18AAP, H-Glu-NHMec fluorogenic cleavage;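 active = inhibition above the campaign mean inhibition over all tested compounds plus 3 SD, cut at about 28% in these data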;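 note: 0% = plate median of test compound wells and 100% = 2 mM ZnCl2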
* = called active by the depositor; . = not tested or not shown. An excerpt weighted towards active compounds, which were near 5.6% of everything screened.

SMILES	PHOSPHO1 inh	PfGluPho inh	ALR H2O2 inh	Cardio protect	PfM18AAP inh
CN(CC(=O)Nc1cccc(F)c1)C(=O)CN1C(=O)NC2(CCCC2)C1=O	.	-12	-2	7	.
Cn1nnnc1Sc1ncnc2scc(-c3cccs3)c12	.	27	30	.	.
CCC1(c2ccccc2)NC(=O)N(CC(=O)NCCN2C(=O)S/C(=C\c3cccnc3)C2=O)C1=O (stereo not given)	.	26	31	7	.
O=C(Nc1ccc(Cl)cc1)N1CCN(c2ccc3nnc(-c4ccc(F)cc4)n3n2)CC1	0	30	-5	53*	-15
CCc1nc2ccc(C(=O)NCCOc3ccc(OC)cc3)cn2c1N(C)CCCc1ccccc1	.	.	.	-1	.
COc1ccc(-n2nnnc2CNC(=O)c2ccc3c(c2)OCO3)cc1	.	2	-1	4	.
CC1(C)Cc2ccccc2C(=O)N1	-14	-21	-3	12	-5
CC(/C=N/NC(=S)Nc1cccc(S(=O)(=O)N(C)C)c1)c1ccccc1 (stereo not given)	-1	35	-1	-1	33*
O=C(NNc1nc2ccc(F)cc2s1)c1cccc(F)c1	-16	8	98*	4	22
COc1ccc(N2CCCC2)c(NC(=O)c2ccc(Br)o2)c1	35	5	.	1	24
Cc1cccc(OCCSc2nc3ccccc3n2CC(=O)O)c1	24	15	5	-1	-3
COCCCN1C(=O)C(CC(=O)NCc2ccco2)CC(C(=O)N(C)C)=C1C (stereo not given)	.	9	.	1	.
COc1ccc(NC2CCCN(C(=O)CSc3ccccn3)C2)cc1OC (stereo not given)	38	43	99*	-1	16
CCCCC(CC)C(=O)Nc1cc(C(=O)NCCC)ccc1N1CCC2(CC1)CC(c1cccc(Br)c1)=NO2 (stereo not given)	.	-14	-8	-5	.
CCn1c(SCC(=O)c2ccccc2)nc2sc3c(c2c1=O)CCN(C)C3	16	28	99*	0	5
CCN1CCN(C(=O)C(NS(=O)(=O)c2ccc3nc(C)sc3c2)C(C)C)CC1 (stereo not given)	4	-2	92*	4	-6
CC(=O)Nc1sc(N/N=C\c2cccc(Cl)c2)nc1-c1cccs1	-20	19	-3	-8	14
COc1cc(/C=N/NC(=S)NCCN2CCOCC2)cc(OC)c1O	-20	1	99*	-2	13
COCCCNC(=O)CS(=O)Cc1nc(-c2ccccc2C)oc1C (stereo not given)	12	-3	99*	-2	-1
CNNC(=S)Nc1cccc(SC)c1	8	-5	.	7	25
O=S(=O)(c1cccc2nsnc12)N1CCOCC1	-21	-8	-2	11	1
O=[N+]([O-])c1ccccc1S(=O)(=O)NC1CCCCCCC1	24	-3	-8	-4	0
C=CCn1c(SCc2nc3ccccc3[nH]2)nnc1-c1cccc(OC)c1	71*	6	-5	-3	-4
CC(=O)COC(=O)c1ccc2noc(-c3ccccc3)c2c1	12	-13	-3	1	30*
Brc1ccc(CNc2ccc3ncccc3c2)cc1	15	36	-127	-16	16
SMILES	PHOSPHO1 inh	PfGluPho inh	ALR H2O2 inh	Cardio protect	PfM18AAP inh
O=C(Nc1ccc(Cl)cc1F)c1ccc2c(c1)C(=O)N(Cc1ccncc1)C2=O	.	4	-3	-5	.
CC(=O)N1CCN(c2ccc(NCc3ccc(-c4cccc(Cl)c4)o3)cc2)CC1	.	45	85*	0	.
O=[N+]([O-])c1ccc(CN2[C@H](COCc3ccccc3)[C@@H](N3CCCC3)CS2(=O)=O)cc1	.	.	.	1	.
Cc1ccccc1C(=O)Nc1cccc(N)c1	2	19	-3	-1	9
C=CCn1c(=NC(=O)CN2C(=O)CCC2=O)sc2cc(S(N)(=O)=O)ccc21	-56	7	98*	1	-4
COc1ccc2c(c1[N+](=O)[O-])CCC/C2=N/OC(=O)c1cccc2ccccc12	78*	13	-22	0	-2
CN1CC(=O)N(CC(=O)Nc2ccc(SC(F)F)cc2)C1=O	0	-7	98*	3	-1
CCOC(=O)CC1=NN(c2ccccc2)C(=O)C1	55	2	-44	0	2
Brc1ccc(CN2CCN(c3ccccc3)CC2)o1	34	-17	97*	2	11
O=C(Nc1ccccc1N1CCCC1)c1ccc(N2CCCC2=O)cc1	.	-2	99*	6	.
C=CCn1c(O)c(N=NC(=S)Nc2ccc(OC)cc2)c2ccccc21	-10	0	-5	56*	5
Cn1c(CNC(=O)c2ccco2)nnc1SCC(=O)c1ccc(F)cc1	38	3	86*	2	-7
O=C(C[C@H]1C/C=C\CC[C@H](Cc2ccc(F)cc2)C(=O)O[C@@H](c2ccccc2)CNC1=O)N[C@H](CO)Cc1ccccc1	.	-7	0	51*	.
O=C(Nc1cccnc1)NC1CCCCC1	68*	-4	72	3	-14
O=C(CSCC(=O)OCn1nnc2ccccc2c1=O)Nc1ccc(Cl)cc1	36	-11	98*	4	-2
O=C(NCC(c1cccnc1)N1CCN(c2ccccc2)CC1)c1ccco1 (stereo not given)	.	-11	99*	1	0
Cc1oc(-c2cccs2)nc1CS(=O)CC(=O)NCCCN1CC(C)CC(C)C1 (stereo not given)	-1	1	99*	12	-16
CNC(=O)c1ccc(-c2nc(-c3ccccc3)cs2)cc1	38	14	-3	4	4
COc1ccccc1Nc1c2c(nc3ccc(N)cc13)CCCC2	27	-26	99*	-11	-4
O=C1Nc2ccc(Cl)cc2[C@@](C#CC2CC2)(C(F)(F)F)O1	24	.	-10	.	3
C[C@H](CO)N1C[C@H](C)[C@@H](CN(C)C(=O)OCc2ccccc2)OCc2cn(nn2)CCCC1=O	.	11	.	-2	.
Cc1cc(=O)[nH]c(SCC(=O)Nc2nc3c(s2)CCCC3)n1	28	-35	99*	6	3
O=[N+]([O-])c1cccc(C2CC(c3ccccc3)=NN2c2ccccc2)c1 (stereo not given)	35	4	-1	1	10
CCOc1ccc(CNc2ccc3c(c2)ncn3C(C)(C)C)cc1	14	27	68	-5	6
CCOC(=O)CNC(=S)N(CCCN1CCCCCC1)Cc1cccs1	-4	-13	1	1	-6
Cc1cccc(NC(=O)c2oc3ccc(S(=O)(=O)N4CCOCC4)cc3c2C)c1C	22	-8	-9	76*	-4
